# CD11b adhes inh: blocks human CD11b/CD18 adhesion to fibrinogen; K562 CD11b/CD18 adhesion to fibrinogen, ATPlite luminescence; Mn2+ added to activate the integrin; inhibition, % at 10 µM; 93,000 compounds, 0.54% hits; AID 1497;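 active = primary inhibition of 50% or more at 10 µM, then 40% or more on retest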
# Mac1 fbg enh: enhancers of human CD11b/CD18 binding to fibrinogen. P05107+P11215. K562 CD11b/CD18 adhesion to fibrinogen, ATPlite luminescence. activation, % at 10 µM. 93,000 compounds, 0.07% hits;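 active = 10 µM primary screen giving 50% or more activity, confirmed by 40% or more on retest at that dose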
# Cav3 T inh: inhibitors of human Cav3.2 T-type calcium channel. B-score at 10 µM. Cav3.2-expressing cells, Fluo-4 calcium fluorescence FDSS; hits give low values. 100,000 compounds, 4% hits;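 active = single-dose well whose peak fluorescence ratio is a statistical outlier from its plate by either plate-standardised score or position-corrected B-score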
# PTK2B oligo ant: blocks oligomerization of human Pyk2 in cells | Q293 cells, Pyk2 FERM NanoBiT luminescence; hits give low values | z-score (the deposit names both 25 µM and 10 µM) | Q14289 | 99,000 compounds, 0.83% hits;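 active = Z-score of -3 or lower, scaled per plate to the spread of control and sample wells; inactive = z-score above -3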;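 note: negative z-score means lost luminescence so less FERM oligomerization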
# Target sequence (Q14289 whole entry, looked up): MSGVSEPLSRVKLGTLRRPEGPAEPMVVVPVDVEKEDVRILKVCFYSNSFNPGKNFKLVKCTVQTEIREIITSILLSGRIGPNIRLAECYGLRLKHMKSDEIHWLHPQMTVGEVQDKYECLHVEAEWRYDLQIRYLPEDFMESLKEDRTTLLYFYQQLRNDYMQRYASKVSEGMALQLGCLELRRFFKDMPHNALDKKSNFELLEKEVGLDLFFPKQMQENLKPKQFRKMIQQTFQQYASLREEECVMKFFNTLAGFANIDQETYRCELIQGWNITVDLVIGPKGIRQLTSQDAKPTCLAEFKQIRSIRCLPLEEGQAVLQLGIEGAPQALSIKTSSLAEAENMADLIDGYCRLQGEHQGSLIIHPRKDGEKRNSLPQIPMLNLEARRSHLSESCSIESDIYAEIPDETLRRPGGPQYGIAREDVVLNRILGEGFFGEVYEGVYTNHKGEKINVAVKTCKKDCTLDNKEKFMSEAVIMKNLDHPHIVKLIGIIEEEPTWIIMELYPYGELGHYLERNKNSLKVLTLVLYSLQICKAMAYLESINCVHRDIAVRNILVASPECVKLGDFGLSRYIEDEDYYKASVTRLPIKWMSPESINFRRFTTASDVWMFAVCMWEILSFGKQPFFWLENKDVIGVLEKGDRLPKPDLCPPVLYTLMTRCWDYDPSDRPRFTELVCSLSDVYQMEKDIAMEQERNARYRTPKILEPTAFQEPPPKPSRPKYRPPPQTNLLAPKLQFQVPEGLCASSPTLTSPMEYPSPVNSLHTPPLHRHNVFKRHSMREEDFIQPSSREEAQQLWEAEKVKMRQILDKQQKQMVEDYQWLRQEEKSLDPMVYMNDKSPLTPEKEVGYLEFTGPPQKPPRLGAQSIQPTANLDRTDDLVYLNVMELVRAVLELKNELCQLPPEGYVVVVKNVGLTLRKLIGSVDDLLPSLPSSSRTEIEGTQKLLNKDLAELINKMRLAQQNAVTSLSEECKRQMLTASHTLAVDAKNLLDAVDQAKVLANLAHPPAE
# MRP reversal: MRP-mediated drug resistance reversal; H69AR cells + 2 uM doxorubicin, CellTiter-Glo, 72 h; differential viability (reversal), % at 10 µM; 85,000 compounds, 0.04% hits; AID 602;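 active = viability drop by adding the cancer drug above about 55%, with treated viability meeting a 40% cutoff, limit read from the data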;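 note: viability without doxorubicin minus viability with 2 µM doxorubicin for each compound; larger differential means the compound sensitizes cells more to doxorubicin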
# MRP-1 activ: MRP-1 activation; H69AR cells + doxorubicin, viability rescue, CellTiter-Glo; viability increase, % at 10 µM; 140,000 compounds, 0.61% hits;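 active = viability gain under doxorubicin at or above a set limit, the compound median plus 3 SD, cut at about 4.7% in these data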;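 note: MRP-1 overexpressing cells given doxorubicin 25 µM after compound pretreatment; 18-22 h compound pretreatment then 72 h with doxorubicin before readout; 0% = doxorubicin-only wells and 100% = vehicle-treated cells without doxorubicin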
# * hit, by the source's call; x = no result shown. An excerpt weighted towards active compounds, which were near 4.1% of everything screened.
SMILES,CD11b adhes inh,Mac1 fbg enh,Cav3 T inh,PTK2B oligo ant,MRP reversal,MRP-1 activ
O=C(CCc1nc(-c2ccccc2F)no1)NCc1ccco1,-15,1,0.26,1.5,-19,-2
CC(=O)Nc1ccccc1OCC(=O)c1cc(C)n(Cc2cccs2)c1C,102*,-12,-3.8,2.2,-7,0
COc1ccc(-c2csc(/C(C#N)=C\c3cccc([N+](=O)[O-])c3)n2)cc1,x,x,x,x,x,0
COCC(C)n1c(SCC(=O)NCCC2=CCCCC2)nc2ccccc2c1=O (stereo unspecified),4,-1,-4,-0.32,x,-2
Cc1ccc(Nc2nc(CSc3nnnn3-c3ccccc3)cs2)cc1,46,-5,-4*,-0.26,14,1
CCOC(=O)Cn1nnnc1CN(Cc1ccc(OC)cc1)Cc1cc2cc(CC)ccc2[nH]c1=O,0,1,-5.4*,0.44,21,-3
Cc1cc(NC(=O)CSc2nc3cc4c(cc3c(=O)n2CCc2ccccc2)OCO4)no1,x,x,-1,0.34,-5,-1
COc1cccc2sc(Nc3nnc(-c4cccs4)o3)nc12,30,-3,-5.6*,-0.11,-14,-3
CCc1nc2c(cnn2-c2ccc(F)cc2)c(=O)n1-c1ccc(N2CCC(C)CC2)cc1,76*,-4,-1.1,x,-11,2
Cc1cc(C)c(S(=O)(=O)NCCCn2ccnc2)c(C)c1,-10,0,x,x,x,-4
Cc1cc(NC(=O)CSc2nnc(-c3ccoc3C)o2)no1,4,3,-0.18,1.2,0,-2
Cc1ccc(Oc2nc3c(c(=O)n(Cc4ccccc4F)c(=O)n3C)n2C)cc1,x,x,x,-0.42,0,0
Cc1ccc(C(=O)Nc2cccc(C(F)(F)F)c2)cc1Nc1ccccn1,x,x,-0.71,x,x,x
CCN(CC)S(=O)(=O)c1cccc(C(=O)N[C@H](C(=O)NCc2ccccc2F)C(C)C)c1,50,-6,-0.35,1.3,x,-1
Cc1ccc(C)c(NC(=O)c2ncn[nH]2)c1,-3,1,-4.2*,0.52,-10,-2
CC/C=C/C(=O)N1CC2(CC(c3cccc(NC(=O)CCCCC)c3)=NO2)C[C@H]1C(N)=O (stereo partly specified),x,x,-2,x,x,x
Cc1ccc(C)c(N(C(=O)Cn2nnc(-c3cccs3)n2)C(C(=O)NC2CC2)c2ccc(C)o2)c1 (stereo unspecified),0,3,0.33,-4.3*,4,-1
OC(CN1CCCCC1)CN(c1ccccc1)c1ccccc1 (stereo unspecified),11,-4,x,0.27,6,-1
CCC(CC)c1nnc(NC(=O)C2COc3ccccc3O2)s1 (stereo unspecified),x,x,-3.9*,-0.33,-9,4
O=C(NNC(=O)c1sccc1-n1cccc1)c1ccc(Cl)cc1,12,-1,0.51,0.39,x,2
Clc1ccccc1CSC1=NCCCN1,4,-3,0.079,-0.72,9,-2
Cc1ccc(S(=O)(=O)c2nc(S(C)(=O)=O)sc2NCc2ccc3c(c2)OCO3)cc1,-19,0,x,x,x,-4
CCCCS(=O)(=O)c1sc2nc3c(cc2c1N)CCCC3,-7,5,-1,-1.2,0,-3
C=CCn1c(SCC(=O)NCc2ccc3c(c2)OCO3)nnc1C1COc2ccccc2O1 (stereo unspecified),-1,0,-3.3,2.6,3,0
CCC(Oc1ccccc1)C(=O)Nc1nc2ccccc2[nH]1 (stereo unspecified),3,-2,-4.4,-1.4,2,-2
SMILES,CD11b adhes inh,Mac1 fbg enh,Cav3 T inh,PTK2B oligo ant,MRP reversal,MRP-1 activ
CCOC(=O)C(Oc1ccc2c(-c3ccccc3)cc(=O)oc2c1C)c1ccccc1 (stereo unspecified),10,-6,x,-1.6,x,4.7*
CCn1c(-c2cc3ccccc3cc2O)n[nH]c1=S,0,-5,-1.7,1.8,27,0
c1ccc(CN(Cc2ccco2)C(c2ccncc2)c2nnnn2C2CCCC2)cc1 (stereo unspecified),-20,-2,-2.9,-0.22,-24,-4
N=C(N)SCc1ccc(Cl)cc1Cl,x,x,x,x,x,5.2*
Cc1cc(=O)[nH]c(SCC(=O)Nc2ccc(Br)cc2)c1C#N,93*,-6,-9.8*,-0.79,7,-3
CC(C)CC(NC(=O)C(Cc1ccc(OCc2ccccc2)cc1)NC(=O)OC(C)(C)C)C(N)=O (stereo unspecified),55,-5,-4.8*,0.72,x,-1
COCCCNc1oc(COc2ccc(Cl)cc2Cl)nc1C#N,3,-1,-5.6*,-1.3,-17,-4
CCOc1cccc(C(=O)NC2CCCCC2)c1,-5,-1,2.3,0.37,7,0
O=S(=O)(NCCSc1ccc(Cl)cc1)c1ccc(F)cc1,x,x,-7.7*,0.06,13,-3

# Screens: PubChem, several laboratories
